# Assay results taken from ChEMBL document CHEMBL4513216, “Probing the Open Global Health Chemical Diversity Library for Multistage-Active Starting Points for Next-Generation Antimalarials” (ACS Infect Dis, 2020).
# The whole screen tested about 69,000 compounds, of which about 8,600 (12%) showed an effect of 50% or more. The full list was thinned out, with strong results kept by preference.
# System: Plasmodium berghei
# Experiment: Screen against P. berghei liver stage (PbLuc), transformed with Luciferase, at 10uM
# Assay type: functional, HepG2
# Details: tested at 10 uM
row,SMILES,INHIBITION
1,Cc1nn(C)c(C)c1-c1ccc(=O)n(C(C)C(=O)NC(C)(C)C)n1 (stereo not drawn),4.02%
2,CCC(CNC1CCN(C(=O)N(C)C)CC1)Oc1ccccc1C (stereo not drawn),18.2%
3,CN1C(=O)[C@@H]2CC[C@H]1CN(C(=O)c1sccc1S(N)(=O)=O)C2,25.9%
4,CCc1n[nH]c(C2CN(CCc3ccncc3)CCO2)n1 (stereo not drawn),23.6%
5,Cn1cc(CN2CC[C@H]3C[C@@H](c4nc(C5CC5)cs4)O[C@@H]3C2)cn1,47%
6,CS(=O)(=O)N1CCOCC2(CCN(C(=O)c3cnccn3)CC2)C1,-6.23%
7,CC(CNC(=O)c1ccc(F)cc1Cl)N1CCCC1 (stereo not drawn),35.6%
8,Cc1ncsc1C(=O)NCCCN1CCCCCC1=O,-21.2%
9,Cc1ccccc1CN(CCN(C)C)Cc1ccc(S(C)(=O)=O)cc1,40.4%
10,CNC(=O)C1Cn2ccnc2C2(CCN(Cc3c(C)noc3C)CC2)O1 (stereo not drawn),3.11%
11,CC(C)c1nnc(NC(=O)c2cccc(OCC(F)(F)F)n2)[nH]1,-38.6%
12,OC1(CN2CCC(Oc3cccc(C(F)(F)F)c3)CC2)CCNC1 (stereo not drawn),87.7%
13,Cc1ccc(-c2cc(C(=O)O)sn2)cc1,-21.9%
14,CC(C)c1nccn1-c1cccc(C2CCN(C)CC2)n1,58%
15,Cc1ccc(C2CN(C(=O)c3ccn(C)c(=O)c3)CCO2)nc1 (stereo not drawn),44.8%
16,Cc1cc(C)cc(CN2CCN(Cc3cccc(CCN)c3)CC2=O)c1,67.7%
17,Cc1cc(N)nc(SC2CCN(c3ccccc3)C2=O)n1 (stereo not drawn),6.94%
18,CC(=O)Nc1nc(C(=O)N2CCCC(n3ccnc3)C2)cs1 (stereo not drawn),31.9%
19,Cc1nnc2n1CCN(C(=O)C1CCN(Cc3ccccc3)CC1)C2,35.7%
20,O=C(CCN1C[C@H]2CC[C@@H]1C2)N1CCN(c2cccc(Cl)c2)C(=O)C1,-6.94%
21,CN1C(=O)C2(CCN(CCO)C2)c2ccccc21 (stereo not drawn),34.7%
22,Cc1ccc(CN2CCOC(c3cnccn3)C2)s1 (stereo not drawn),16.82%
23,COc1cccc(N2CCN(C(C(=O)O)c3ccc(OC)nc3)CC2)c1 (stereo not drawn),65.7%
24,Cc1nnc(N2CCCC3(CN(Cc4ccc(C)s4)CCO3)C2)o1 (stereo not drawn),1.81%
25,COc1cn(CC(N)=O)c(CSc2nc(C)cc(C)n2)cc1=O,24%
26,CCS(=O)(=O)N1CC[C@@H]2[C@H]1CCC(=O)N2CCOC,24.9%
27,Cc1noc(C)c1CN1CCc2ncc(Cn3cccn3)n2CC1,26%
28,CN(C)CC1CN(c2cnc3ccccc3n2)CCO1 (stereo not drawn),38.8%
